Shown are actives, neighbours in structure and some others; about 3.2% of the full set was active somewhere.
SSB-PriA inh: blocks PriA binding to SSB C-terminal tail. AlphaScreen SSBct-PriA binding, biotinylated peptide. AID 1272365. hit rate 0.6% among 430,000. inhibition, % at 33 µM; in the data active = inhibition mostly above about 37%, no sharp cut-off; inactive = mostly below about 20%;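 note: plate controls were negative control peptide for no effect and reference peptide for full effect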
Mtb UGM inh: Mtb UDP-galactopyranose mutase inhibition | inhibition, % at 10 µM | purified UGM, fluorescence polarization probe displacement | P9WIQ1 | hit rate 0.06% among 320,000; in the data active = inhibition above about 10%, passing the limit was not always enough; inconclusive = no clear call, values can overlap the other calls
Target sequence (P9WIQ1 whole entry, looked up): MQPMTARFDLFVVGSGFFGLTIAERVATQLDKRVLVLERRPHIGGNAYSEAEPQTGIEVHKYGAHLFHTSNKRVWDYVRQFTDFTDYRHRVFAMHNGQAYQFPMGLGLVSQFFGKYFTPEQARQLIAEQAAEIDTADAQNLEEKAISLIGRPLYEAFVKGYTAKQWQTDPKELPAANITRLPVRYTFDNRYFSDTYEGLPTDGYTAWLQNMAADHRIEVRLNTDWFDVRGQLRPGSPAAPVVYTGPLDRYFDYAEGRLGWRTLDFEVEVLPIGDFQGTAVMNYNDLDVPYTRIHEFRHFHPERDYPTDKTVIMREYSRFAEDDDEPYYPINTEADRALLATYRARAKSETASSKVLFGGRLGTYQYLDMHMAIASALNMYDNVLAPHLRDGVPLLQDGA
GDH-TPI counter: counter-screen for M. tuberculosis FBA inhibitors: GDH-TPI coupled enzymes; GDH-TPI coupled enzyme counterscreen, NADH absorbance; inhibition, % at 4.8 µM; hit rate 1.2% among 360,000; AID 588335; in the data active = inhibition above about 30%;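 note: 0% = DMSO wells and 100% = wells lacking the enzyme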
Rv3671c inh: Rv3671c (M. tuberculosis) protease inhibition | inhibition, % at 5.96 µM | hit rate 0.048% among 320,000 | AID 2606; in the data active = inhibition above about 38%;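 note: extracellular domain of Rv3671c used as enzyme; 0% = enzyme with DMSO and 100% = no enzyme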
Mtb FBA inh: inhibits M. tuberculosis FBA enzyme; purified M. tuberculosis FBA, fluorescence read-out; hit rate 2.3% among 360,000; inhibition, % at 1 µM; P9WQA3; in the data active = inhibition above about 27%;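 note: 0% = vehicle and 100% = reference inhibitor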
Target sequence (P9WQA3 whole entry, looked up): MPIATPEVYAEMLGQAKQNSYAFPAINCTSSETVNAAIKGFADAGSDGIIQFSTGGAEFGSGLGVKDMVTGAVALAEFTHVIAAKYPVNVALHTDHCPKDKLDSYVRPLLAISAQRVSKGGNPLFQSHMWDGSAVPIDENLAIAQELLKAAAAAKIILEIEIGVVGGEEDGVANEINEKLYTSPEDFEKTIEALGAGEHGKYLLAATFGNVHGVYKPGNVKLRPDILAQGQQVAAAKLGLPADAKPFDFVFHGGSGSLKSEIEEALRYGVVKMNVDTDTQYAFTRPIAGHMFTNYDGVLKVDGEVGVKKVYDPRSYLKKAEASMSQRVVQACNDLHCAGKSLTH
Mtb betalactam: beta-lactam sensitization of Mtb H37Rv; hit rate 0.27% among 330,000; AID 434955; inhibition, % at 25 µM; M. tuberculosis H37Rv growth with meropenem, percent inhibition; call rule not given here;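 note: growth measured after seven days incubation then overnight dye step; 0% = bacteria only wells and 100% = bacteria with antibiotic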
* marks the source's active call; other numbers are inactive results; i = inactive; u = inconclusive; x = no result given; + = active, no number; ! = not active in a repeat.

SMILES | SSB-PriA inh | Mtb UGM inh | GDH-TPI counter | Rv3671c inh | Mtb FBA inh | Mtb betalactam
C[C@@H](C(=O)NCc1ccco1)N1C(=O)N2CCc3c([nH]c4ccccc34)[C@@]2(C)C1=O | 47.1* | 0.5 | 3.9 | -1.6 | -2.6 | 1.4
NC(CS(=O)(=O)c1ccc(F)cc1)=NO | -4.7 | x | x | x | x | x
c1coc(-c2ccc3nncn3c2)c1 | x | x | -9.3 | x | 0.8 | x
O=C(Nc1nc(-c2ccccn2)cs1)C1CC1 | 104.2* | 3.3 | 5.6 | 5.6 | 5.2 | 78.4
CCNC(=S)N/N=C/c1ccc(OCc2ccc(C(=O)OC)cc2)cc1 | x | 3.5 | 32.9* | -3.1 | 1.7 | -5.2
O=C(CCSc1ccccc1)NCCOc1ccccc1 | -25.0 | x | x | x | x | x
COC(=O)c1ccc(/C=N/Nc2nc(-c3ccccc3)cs2)cc1 | x | -2.6 | 25.9 | 14.7 | 0.0 | 1.9
CCOC(=O)C1CCCN(c2c(S(=O)(=O)c3ccc(Cl)cc3)cnc3ccc(F)cc23)C1 (centres undefined) | 10.0 | x | x | x | x | x
COc1ccc(CCNc2cc(C)nc3c(-c4ccccc4)cnn23)cc1OC | -62.3 | -0.7 | 9.2 | 6.3 | 8.6 | 1.9
CCOC(=O)C1CCCN(c2cc(=O)n(Cc3ccc(F)cc3)c(=O)[nH]2)C1 (centres undefined) | -4.0 | -2.7 | -8.3 | 0.2 | -0.8 | 3.6
CCC1(C)Cc2ccccc2-c2nc(NCCCO)[nH]c(=O)c21 (centres undefined) | -0.7 | 2.3 | 9.0 | -8.4 | 140.3* | -2.0
COC(=O)c1sccc1S(=O)(=O)N1CCN(c2cc(-n3cncn3)ncn2)CC1 | -9.0 | x | x | x | x | x
COc1ccc2oc(C(=O)OCC(=O)Nc3cc(S(=O)(=O)N4CCOCC4)ccc3OC)c(C)c2c1 | -6.8 | -0.6 | 4.9 | 8.7 | 6.8 | -6.4
CCOP(=O)(OCC)c1nc(-c2cccc3ccccc23)oc1NCc1ccc(OC)cc1 | -31.7 | -3.3 | -2.5 | -0.4 | 169.2* | -1.2
CN(C)c1cccc(C(=O)N2CCN(C(=O)c3cnn4ccccc34)CC2)c1 | -16.0 | x | x | x | x | x
c1ccc(-n2ncc3c(N4CCc5ccccc54)nnnc32)cc1 | -7.0 | x | x | x | x | x
Cc1ccccc1-c1nc(C#N)c(N2CCOCC2)o1 | 70.2* | x | x | x | x | x
NC(=O)C(=O)NN=Cc1c[nH]c2ccc(Br)cc12 | -10.2 | x | x | x | x | x
O=C1C=C(c2ccoc2)N2CCC[C@H]2C1 | -0.6 | 0.1 | 38.8* | -6.2 | 1.3 | -2.1
Fc1ccc(-c2nc3ccccc3[nH]2)cc1 | -8.5 | -0.4 | 14.4 | -4.7 | 7.8 | 2.3
Cc1c(C)c2cc(Cl)c(O)c(CN3CCN(C)CC3)c2oc1=O | -5.9 | 2.9 | 27.7 | 0.9 | + | -1.4
O=C(Cc1ccc(F)cc1)N(CCn1cccn1)c1nc2ccccc2s1 | 0.0 | x | x | x | x | x
O=c1ccc2ccc(O)cc2o1 | -5.3 | x | 14.7 | x | + | x
CO/N=C1\CCn2c1c(C)c1ccccc12 | x | -2.6 | 31.4* | 5.8 | 3.1 | -8.8
COc1ccc2ccc(OC)c(/C=N/NC(=O)c3cc4ccccc4o3)c2c1 | x | x | 31.6* | x | 4.0 | x
SMILES | SSB-PriA inh | Mtb UGM inh | GDH-TPI counter | Rv3671c inh | Mtb FBA inh | Mtb betalactam
CC(/C=N/NC(=O)c1n[nH]c2c1CCC2)=C\c1ccccc1 | x | -0.1 | 31.5* | -6.5 | -1.0 | -7.9
OC(CNCCC1C=Nc2ccccc21)Cn1c2ccc(Cl)cc2c2cc(Cl)ccc21 (centres undefined) | 65.3* | -1.1 | 3.7 | 12.3 | -0.8 | 100.1
COc1cccc(/C=C2\Oc3cc(OCC(=O)N4CCCCC4)ccc3C2=O)c1OC | 8.6 | 3.3 | 39.1* | -16.3 | -0.8 | 0.9
COc1cccc(S(=O)(=O)NCc2ccc(C(=O)Nc3cccnc3)cc2)c1 | 1.0 | x | x | x | x | x
CCN1C(=O)c2cccc3c(N)ccc(c23)C1=O | -27.9 | 36.8* | 5.3 | 23.3 | -6.5 | -2.9
CCc1nccn1CC1CCN(C(=O)c2ccc3c(c2)OCO3)CC1 | -12.0 | x | x | x | x | x
Cc1ccc(-n2nnnc2CNC(=O)c2ccc(F)c(F)c2)cc1C | -1.0 | x | x | x | x | x
COc1cc2nc(N3CCN(C(=O)C4CCCO4)CC3)nc(N)c2cc1OC (centres undefined) | 7.2 | -1.9 | 13.0 | 3.4 | 112.3* | -6.4
COc1cc(/C=N/NC(=O)C(Cc2c[nH]c3ccccc23)NC(=O)OCC(C)C)cc([N+](=O)[O-])c1O (centres undefined) | x | -2.3 | 33.0* | 9.5 | -7.3 | 2.0
CC1CCN(C(=O)Cn2cc(SCc3ccc(Br)cc3)c3ccccc32)CC1 | -10.0 | x | x | x | x | x
CCC(=O)N(C)CCc1cc2c(c(OC)c1/C=N/NC(=O)[C@H]1C[C@@H]1c1ccccc1)OCO2 | i | -0.1 | 12.9 | 0.0 | 0.2 | -1.3
O=S(=O)(c1ccccc1)N1N=C(c2ccccc2)C[C@H]1c1ccco1 | 3.0 | x | x | x | x | x
O=[N+]([O-])c1ccc(Nc2c([N+](=O)[O-])ccc3c2=NC2(CCCCC2)N=3)cc1 | 90.0* | x | x | x | x | x
Cc1c(/C=N/NC(=O)c2cc(Br)ccc2O)c(=O)n(C)c(=O)n1C | x | 0.3 | 30.9* | -2.3 | -0.3 | 7.9
Nc1ccc(N=Nc2ccccc2O)c(N)c1 | 67.8* | 1.0 | 0.8 | -6.6 | -5.4 | x
O=C(Nc1nc2c(F)cccc2s1)c1ccco1 | -12.0 | -3.9 | 35.6* | -15.7 | 5.9 | -3.5
COc1ccc(C(=O)c2c(-c3ccc(OC)cc3)oc3ccc(-c4cc(OC)c(OC)c(OC)c4)cc23)cc1 | -1.7 | 3.2 | 37.0* | 0.6 | 9.0 | -1.6
O=c1cc(-c2ccc(O)cc2)oc2c(-c3c(O)cc(O)c4c(=O)cc(-c5ccc(O)cc5)oc34)c(O)cc(O)c12 | -8.2 | x | 35.3* | -9.5 | 1.1 | 4.4
COC(=O)c1ccc(S(=O)(=O)c2ccccc2)c(N)c1 | 0.9 | 0.9 | 9.7 | -5.4 | 121.4* | 0.1
CN(C)CCCN(C(=O)c1ccc(S(=O)(=O)N(C)Cc2ccccc2)cc1)c1nc2c(F)cccc2s1 | 39.0*! | -0.9 | 0.7 | 1.9 | 4.8 | 3.5
O=C(NCCSc1ncc(-c2ccccc2)[nH]1)C(=O)Nc1ccccc1[N+](=O)[O-] | 42.0* | x | x | x | x | x
Cn1cccc1-c1cc(C(=O)N/N=C/c2cccc(Br)c2)[nH]n1 | 47.0* | x | x | x | x | x
CNC(=S)NCc1ccc2c(c1)cc(C)n2C | 43.2 | x | x | x | x | x
CCc1ccc(OCc2ccc(C(=O)NCc3ccccn3)o2)cc1 | -6.5 | -0.1 | 1.9 | 3.3 | -0.4 | -8.7
COc1ccc2oc(-c3ccco3)cc(=O)c2c1 | -3.9 | -0.5 | 53.8* | 8.9 | 116.4* | 2.7
SMILES | SSB-PriA inh | Mtb UGM inh | GDH-TPI counter | Rv3671c inh | Mtb FBA inh | Mtb betalactam
COC(=O)c1ccc(C2C(=C(O)c3ccc(Cl)cc3)C(=O)C(=O)N2C2CCS(=O)(=O)C2)cc1 (centres undefined) | 13.3 | x | x | x | x | x
O=C(Nc1nnc(-c2ccc3c(c2)CCCC3)o1)c1cc2ccccc2o1 | -13.0 | x | x | x | x | x
COc1ccc(C=NNc2cc(OC)ncn2)cc1 | -5.8 | x | x | x | x | x
Cn1c(C(=O)NN=Cc2ccccc2)cc2ccccc21 | -14.4 | x | x | x | x | x
CCOC(=O)c1ccc(NC(=O)c2ccc3snnc3c2)cc1 | -21.0 | x | x | x | x | x
Cc1noc(-c2cn(CCNC(=O)c3cccnc3)nn2)n1 | -4.0 | x | x | x | x | x
O=C1N/C(=N/N=C/c2ccc(O)cc2)SC1Cc1ccccc1 (centres undefined) | x | 2.2 | 62.0* | -25.7 | -5.0 | 19.0
Cc1onc(-c2ccccc2Cl)c1C(=O)Nc1cccc(-c2cn3cccnc3n2)c1 | -9.7 | -0.2 | 30.9* | -4.8 | 128.5* | -5.6
COC(=O)C/C=N/N=C1/NC(=O)/C(=C/C(=O)O)S1 | x | -1.9 | 35.1* | 4.7 | -3.9 | -2.1

Compound activity as filed in PubChem.
